The target in the first test is Catechol O-methyltransferase (Homo sapiens) (UniProt P21964). The experiment in a line: Confirmatory Screen for Target Class Profiling of Small Molecule Inhibitors of Methyltransferases (AID 1745852). As to activity change, negative = inhibition: % is scaled to controls: 0 for no effect and ±100 for the full control effect. The following applies: MTase-Glo luminescence, SAH detection, recombinant enzyme; measured here: COMT max response; stronger effect = lower value.
Catechol O-methyltransferase (Homo sapiens), sequence (P21964 whole entry, looked up): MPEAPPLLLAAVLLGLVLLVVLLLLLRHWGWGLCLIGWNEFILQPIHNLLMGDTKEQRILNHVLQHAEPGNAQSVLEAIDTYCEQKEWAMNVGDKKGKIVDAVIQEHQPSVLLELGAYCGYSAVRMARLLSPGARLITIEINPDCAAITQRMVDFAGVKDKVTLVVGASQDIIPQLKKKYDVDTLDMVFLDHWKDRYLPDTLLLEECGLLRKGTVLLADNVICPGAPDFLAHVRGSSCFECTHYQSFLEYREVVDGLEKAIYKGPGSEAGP
In the case of `CNCCN(C)Cc1cn[nH]c1-c1ccc(OC2CC(OCCC3CCOCC3)C2)cc1` (centres undefined), the activity was 0.741%.

As to `Nc1nc(NCC2CCC(CNS(=O)(=O)c3cccc4ccccc34)CC2)nc2ccccc12` (centres undefined), the activity is -12.1%.

For `Cc1cc(C)c(NC(=O)N(Cc2ccc3c(c2)Cc2ccccc2-3)C2CCCCCC2)c(C)c1`, the activity was -9.37%.

In the case of `CN(Cc1ccc(C(=O)O)cc1)c1ccc(OCc2c(-c3c(Cl)cccc3Cl)noc2C2CC2)nc1C(F)(F)F`, the activity is -2.57%.

In the case of `C=CC(=O)N1CCN(C(=O)c2cc(-c3cc(Cl)ccc3Cl)c(Cl)cc2OC)CC1`, the activity was -10.7%.

Turning to `Cc1ccn(-c2cc(Cl)ccc2[C@@H](Oc2cc(-c3ccc(C[C@H](N)C(=O)O)cc3)nc(N)n2)C(F)(F)F)n1`, the activity is -0.316%.

Another test deals with Guanidinoacetate N-methyltransferase (Homo sapiens) (UniProt Q14353). Described as above. As to conditions: MTase-Glo luminescence, SAH detection, recombinant enzyme; activity change, negative = inhibition: at 57.3 µM (top of the series) unless noted; series mostly up to 57.3 µM.
As to `CNCCN(C)Cc1cn[nH]c1-c1ccc(OC2CC(OCCC3CCOCC3)C2)cc1` (centres undefined), the activity change, negative = inhibition worked out at 7.78%.

On to `Nc1nc(NCC2CCC(CNS(=O)(=O)c3cccc4ccccc34)CC2)nc2ccccc12` (centres undefined), for which the activity change, negative = inhibition was -4.41%.

Turning to `Cc1cc(C)c(NC(=O)N(Cc2ccc3c(c2)Cc2ccccc2-3)C2CCCCCC2)c(C)c1`, the activity change, negative = inhibition is -11.3%.

As for `CN(Cc1ccc(C(=O)O)cc1)c1ccc(OCc2c(-c3c(Cl)cccc3Cl)noc2C2CC2)nc1C(F)(F)F`, the activity change, negative = inhibition is -2.02%.

Regarding `C=CC(=O)N1CCN(C(=O)c2cc(-c3cc(Cl)ccc3Cl)c(Cl)cc2OC)CC1`, the activity change, negative = inhibition was -11.4%.

Regarding `Cc1ccn(-c2cc(Cl)ccc2[C@@H](Oc2cc(-c3ccc(C[C@H](N)C(=O)O)cc3)nc(N)n2)C(F)(F)F)n1`, the activity change, negative = inhibition is 0%.

For another test, the target named is Nicotinamide N-methyltransferase (Homo sapiens) (UniProt P40261). The description is as above. The following applies: MTase-Glo luminescence, SAH detection, recombinant enzyme; measured here: NNMT max response; stronger effect = lower value.
Nicotinamide N-methyltransferase (Homo sapiens), sequence (P40261 whole entry, looked up): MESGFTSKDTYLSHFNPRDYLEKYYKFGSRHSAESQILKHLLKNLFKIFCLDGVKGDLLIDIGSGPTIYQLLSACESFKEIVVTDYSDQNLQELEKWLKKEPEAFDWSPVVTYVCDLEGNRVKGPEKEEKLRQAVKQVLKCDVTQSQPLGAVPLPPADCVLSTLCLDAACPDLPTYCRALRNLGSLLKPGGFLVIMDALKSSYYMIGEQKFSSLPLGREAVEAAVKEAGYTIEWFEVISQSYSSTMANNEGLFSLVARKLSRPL
Take `CNCCN(C)Cc1cn[nH]c1-c1ccc(OC2CC(OCCC3CCOCC3)C2)cc1` (centres undefined): the activity was -3.1%.

Take `Nc1nc(NCC2CCC(CNS(=O)(=O)c3cccc4ccccc34)CC2)nc2ccccc12` (centres undefined): the activity is -26.1%.

On to `Cc1cc(C)c(NC(=O)N(Cc2ccc3c(c2)Cc2ccccc2-3)C2CCCCCC2)c(C)c1`, for which the activity is -15.8%.

For the molecule `CN(Cc1ccc(C(=O)O)cc1)c1ccc(OCc2c(-c3c(Cl)cccc3Cl)noc2C2CC2)nc1C(F)(F)F`, the activity was -0.741%.

In the case of `C=CC(=O)N1CCN(C(=O)c2cc(-c3cc(Cl)ccc3Cl)c(Cl)cc2OC)CC1`, the activity was -31.6%.

On to `Cc1ccn(-c2cc(Cl)ccc2[C@@H](Oc2cc(-c3ccc(C[C@H](N)C(=O)O)cc3)nc(N)n2)C(F)(F)F)n1`, for which the activity was -31.2%.

For a further test, the target named is Phenylethanolamine N-methyltransferase (Homo sapiens) (UniProt P11086). The description is as above. As to conditions: MTase-Glo luminescence, SAH detection, recombinant enzyme; measured here: PNMT max response; stronger effect = lower value.
Phenylethanolamine N-methyltransferase (Homo sapiens), sequence (P11086 whole entry, looked up): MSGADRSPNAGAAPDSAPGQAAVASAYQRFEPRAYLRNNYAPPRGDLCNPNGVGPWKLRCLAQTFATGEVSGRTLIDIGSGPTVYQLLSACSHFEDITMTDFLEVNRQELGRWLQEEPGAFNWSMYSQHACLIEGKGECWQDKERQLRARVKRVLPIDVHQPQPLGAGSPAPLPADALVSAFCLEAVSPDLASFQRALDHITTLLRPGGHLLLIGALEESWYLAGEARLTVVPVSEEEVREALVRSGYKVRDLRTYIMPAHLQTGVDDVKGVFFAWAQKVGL
`CNCCN(C)Cc1cn[nH]c1-c1ccc(OC2CC(OCCC3CCOCC3)C2)cc1` (centres undefined): the activity is -1.61%.

For `Nc1nc(NCC2CCC(CNS(=O)(=O)c3cccc4ccccc34)CC2)nc2ccccc12` (centres undefined), the activity was -28.4%.

In the case of `Cc1cc(C)c(NC(=O)N(Cc2ccc3c(c2)Cc2ccccc2-3)C2CCCCCC2)c(C)c1`, the activity is -14.1%.

In the case of `CN(Cc1ccc(C(=O)O)cc1)c1ccc(OCc2c(-c3c(Cl)cccc3Cl)noc2C2CC2)nc1C(F)(F)F`, the activity amounted to 0.284%.

For `C=CC(=O)N1CCN(C(=O)c2cc(-c3cc(Cl)ccc3Cl)c(Cl)cc2OC)CC1`, the activity is -2.64%.

Take `Cc1ccn(-c2cc(Cl)ccc2[C@@H](Oc2cc(-c3ccc(C[C@H](N)C(=O)O)cc3)nc(N)n2)C(F)(F)F)n1`: the activity is -1.43%.
